Source: the supplement of paper PMC3334620
Over roughly 33,000 sequences, “E-score (-0.5 to 0.5)” has its median near -0.032; the highest 2% begin near 0.36. The full list was thinned out, with the highest values kept by preference.

biological target: T1, Sko1 (UniProt Q02100); test: PBM E-score (8-mer binding enrichment) (E-score (-0.5 to 0.5)); higher = stronger / more preferred TF binding; settings: protein concentration: 200 nM; construct: GST-full length
T1 sequence: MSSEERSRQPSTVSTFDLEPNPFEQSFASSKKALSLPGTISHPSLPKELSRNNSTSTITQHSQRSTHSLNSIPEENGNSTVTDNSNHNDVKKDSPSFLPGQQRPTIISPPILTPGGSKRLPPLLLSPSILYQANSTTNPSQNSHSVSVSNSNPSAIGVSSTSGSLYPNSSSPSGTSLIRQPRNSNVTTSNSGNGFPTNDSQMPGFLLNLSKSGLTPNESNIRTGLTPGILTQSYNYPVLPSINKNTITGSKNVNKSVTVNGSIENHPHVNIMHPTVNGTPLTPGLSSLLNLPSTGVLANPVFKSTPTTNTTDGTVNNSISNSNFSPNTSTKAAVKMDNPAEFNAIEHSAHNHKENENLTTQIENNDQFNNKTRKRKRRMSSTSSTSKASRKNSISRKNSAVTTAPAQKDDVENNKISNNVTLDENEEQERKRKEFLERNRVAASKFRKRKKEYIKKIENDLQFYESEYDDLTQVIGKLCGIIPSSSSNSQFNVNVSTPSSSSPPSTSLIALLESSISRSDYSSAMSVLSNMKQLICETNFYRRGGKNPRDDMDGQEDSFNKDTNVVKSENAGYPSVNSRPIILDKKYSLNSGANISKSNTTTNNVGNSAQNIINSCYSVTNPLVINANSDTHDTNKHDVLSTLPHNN
In short: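 E-scores (a modified Wilcoxon-Mann-Whitney statistic) were assigned by the Universal PBM Analysis Suite to every ungapped eight-base word pooled with its reverse complement. The input came from universal all-10-mer Agilent arrays made double-stranded by primer extension and probed with GST-tagged yeast transcription factors at about 100-200 nM. Fluorescent anti-GST detected bound protein, and masliner normalised the scans.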

Sequence | PBM E-score
CCTACGCA | 0.361
ACATATGT | 0.29
ACCACAGC | -0.195
CCGTCAGA | -0.0558
GACTTTTA | 0.0964
TATGACGA | 0.475
ACAATACG | 0.386
AAGATATT | 0.0367
ACTTTCGG | 0.0182
CAATACCG | -0.186
GTTCTTTA | 0.175
TCGTAGCA | 0.217
GTCACGGA | 0.126
GAAAGTGC | -0.11
CCGTACCA | -0.118
ACCACGTA | 0.441
ACGTGGCG | 0.368
ATTGCTTC | -0.109
GAATCATC | 0.0732
ACCAATGG | -0.28
AATAACGC | 0.106
ACACGTAA | 0.472
CATTTAAA | 0.178
GCGACGCA | 0.128
CGCATACA | 0.0477
CTACGAAC | 0.0886

Sequence | PBM E-score
CAATTACG | 0.455
AGACGTCA | 0.484
GATTACGC | 0.425
ATGTCAGG | 0.0993
ACGACGAC | 0.00819
ACGTTTAC | 0.345
ACGCAAGG | 0.316
CACGTGAC | 0.387
GTCGGTGA | 0.049
GACGTGAC | 0.432
AGTCACGC | 0.167
CAGACGTC | 0.322
CTTTCATA | 0.257
AATTAGGT | 0.26
CGTGGTAC | 0.213
AAGATGTA | 0.206
AGGACGAC | -0.114
GGTCGTAA | 0.249
CAACGTCA | 0.47
TAATGAAA | 0.24
ATCGTAAG | 0.234
AGACGTCG | 0.21
GTGCGCAA | 0.114
AACATACG | 0.387
GGACGTCA | 0.466
CATTTGTC | 0.0524

Sequence | PBM E-score
GGTCAGAC | -0.241
ACTGCAAC | -0.0632
ACACTCCT | -0.189
ATCACATA | 0.3
CTCGTAGC | -0.0204
AAATTGAG | -0.0473
AAGGTAGT | -0.172
AGCTAATG | 0.114
CGCAGTAC | 0.118
GTGTAATA | 0.221
CCGTATAA | 0.0514
ATACGTGA | 0.426
CGATTACA | 0.106
ATTCAAGA | 0.0257
AGGTATAG | -0.141
GTAAAAAC | 0.184
GGGCGTAA | -0.0261
ATGTGCAC | -0.0142
AATGAGGT | 0.324
CACTTACG | 0.382
GGTCTCCA | -0.19
CATACGTA | 0.485
CTCATAGA | 0.00332
CCGTGTTA | -0.0886
ACGACGGA | 0.0966
ACGTGACT | 0.324

Sequence | PBM E-score
GGACGCAA | 0.164
ACAGTCCG | -0.182
AGATATTC | 0.0644
GCGTATTA | 0.333
CAATTCAC | 0.049
CCGGTGGA | -0.297
GGTCAAAA | 0.096
GCCGTAAA | 0.107
AGCTGACG | 0.347
ACGTCTTG | 0.39
GGTAACCA | -0.101
ACGTGTAG | 0.367
GCGTTGTA | 0.057
AACTGGTC | -0.112
CGAGCACG | 0.0337
CGCTGACC | -0.15
ATACGCAC | 0.389
TCCCGACA | -0.139
GACACTTA | -0.00276
CTGACATC | 0.21
AAGTTTGC | 0.0635
ACGGTCTG | -0.0646
AGATGTAA | 0.256
AACACGTC | 0.401
CACACCCC | -0.208
AACGCACG | 0.31

Sequence | PBM E-score
CACGTCTC | 0.134
AGTCAGTC | -0.02
GACCGCTC | -0.21
AGAATCCC | -0.0186
CATCGTCC | 0.0258
ATACGTGG | 0.429
CGAGTCGC | -0.243
CAAGGCAA | -0.136
AGGACATC | -0.0352
CACGTTTA | 0.321
GCGTATCA | 0.131
CGTCGAAA | 0.247
CATCATGG | 0.132
GTACGTAC | 0.44
CCACTCAG | -0.212
ACGAGTCC | -0.0325
TCGTCAAA | 0.281
ATTCGAAG | 0.0402
CGGTTCTC | -0.0999
CGTCGTTA | 0.153
GTCCGTAA | 0.00251
TCCCAAGA | -0.166
AGCGAAAC | 0.163
AGCTTAGG | -0.198
CTTCAGCA | -0.0157
ATTGACTA | -0.0436

Sequence | PBM E-score
CCGGCCGG | -0.373
CGAGCAAG | -0.129
TAACGTAA | 0.457
ACTGCGTA | 0.343
CGGGCTCC | -0.343
GTCTGCCA | -0.00797
CTTCCCGC | -0.0138
CACTGATG | 0.0771
CGCGAACC | -0.0595
AATCGTCC | 0.0937
GTAACCTA | 0.192
CTCTAGGA | -0.335
GTTACAAA | 0.213
CTTCTCTA | -0.284
GCTCGTCA | 0.351
AACGACGG | 0.0454
CACACAAA | 0.114
AACCACGC | 0.111
GCACCGCC | -0.218
CAAGAAGA | -0.0303
AAGTACGT | 0.44
CGTAAAAG | 0.288
GAAGTCGC | -0.139
GCGTATAC | 0.365
TAACGTGA | 0.274
GATGACTA | 0.0669

Sequence | PBM E-score
GAAAAAAC | 0.201
AAGTAGGG | -0.0549
GTAATTTA | 0.366
TGACGCAA | 0.483
CTTCGTCA | 0.412
ACGTACAT | 0.449
ACGACGAT | 0.127
AACGTTAC | 0.321
CAATGACG | 0.486
AAAGTATT | 0.0493
CTTAAAGA | 0.00637
CCGTAACC | -0.0904
GTGCATGA | 0.133
AACCCACC | -0.0866
CCTACGCC | -0.0487
GGGACGCA | 0.0981
AGTAAGGC | -0.0198
ACGATGTA | 0.226
ACATCTCT | 0.0591
AGTCATCC | -0.0488
GTGCGTAA | 0.418
